# Measured values from PubChem BioAssay AID1159580 (chemical genetic matrix, 2015).
# Screen size: about 5,500 compounds; about 2,000 (36%) were called active. Another 18% or so got no clear call; they are omitted. The list shows a part of the results. A number with no mark means an inactive call. No stated cut-off is given here; in the data, active means normalized growth mostly below about 0.91 (no sharp cut-off); inconclusive means no clear call, values can overlap the other calls; inactive means mostly above about 0.92.
# Assay: chemical genetic growth profiling, strain panel (AID 1159580);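 further: tested at 20 µM; growth read once vehicle control cultures reached saturation at 30 °C; 1 = growth at the plate median or of vehicle wells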
# Conditions: S. cerevisiae deletion strains, growth OD
# [1] = locus YAL013W, strain DEP1, stronger effect = lower value
# [2] = locus YBR229C, strain ROT2, stronger effect = lower value
# [3] = locus YCL061C, strain MRC1, stronger effect = lower value
# [4] = locus YDL101C, strain DUN1, stronger effect = lower value
# [5] = locus YDR150W, strain NUM1, stronger effect = lower value
# [6] = locus YEL061C, strain CIN8, stronger effect = lower value
# [7] = locus YGR078C, strain PAC10, stronger effect = lower value
# [8] = locus YHR030C, strain SLT2, stronger effect = lower value
# [9] = locus YHR087W, strain rtc3, stronger effect = lower value
# [10] = locus YJR043C, strain POL32, stronger effect = lower value
# [11] = locus YJR075W, strain HOC1, stronger effect = lower value
# [12] = locus YLR039C, strain RIC1, stronger effect = lower value
# [13] = locus YLR058C, strain SHM2 (second series), stronger effect = lower value
# [14] = locus YLR085C, strain ARP6, stronger effect = lower value
# [15] = locus YLR262C, strain YPT6, stronger effect = lower value
# [16] = locus YML094W, strain GIM5, stronger effect = lower value
# [17] = locus YMR219W, strain ESC1, stronger effect = lower value
# [18] = locus YNL153C, strain GIM3, stronger effect = lower value
# [19] = locus YNL298W, strain CLA4 (second series), stronger effect = lower value
# [20] = locus YNL322C, strain KRE1, stronger effect = lower value
# [21] = locus YNR030W, strain Alg12, stronger effect = lower value
# [22] = locus YPL055C, strain LGE1, stronger effect = lower value
# [23] = locus YPL241C, strain CIN2, stronger effect = lower value
# [24] = locus YPR135W, strain CTF4, stronger effect = lower value
smiles,measurement,setting,value
CCCc1cnc(N2CCCN(C(=S)Nc3cccnc3)CC2)nc1,normalized growth,[1],0.998
same,normalized growth,[2],0.997
same,normalized growth,[3],1.01
same,normalized growth,[4],1.06
same,normalized growth,[5],1.03
same,normalized growth,[6],0.959
same,normalized growth,[7],1.02
same,normalized growth,[8],1.05
same,normalized growth,[9],0.992
same,normalized growth,[10],1.03
same,normalized growth,[11],1.03
same,normalized growth,[12],1
same,normalized growth,[13],0.996
same,normalized growth,[14],1.04
same,normalized growth,[15],1.01
same,normalized growth,[16],1.02
same,normalized growth,[17],1.01
same,normalized growth,"locus YMR263W, strain SAP30, stronger effect = lower value",1.03
same,normalized growth,[18],1.02
same,normalized growth,[19],0.999
same,normalized growth,[20],0.987
same,normalized growth,[21],1.01
same,normalized growth,[22],1.02
same,normalized growth,[23],1.02
same,normalized growth,[24],1.07
O=[N+]([O-])c1ccc(N2CCCN(C(=S)Nc3ccc(Cl)cc3Cl)CC2)nc1,normalized growth,[1],0.966
same,normalized growth,[2],0.96
same,normalized growth,[3],0.956
same,normalized growth,[4],0.942
same,normalized growth,"locus YDL134C, strain PPH21, stronger effect = lower value",0.979
same,normalized growth,[5],0.886
same,normalized growth,[6],0.912
same,normalized growth,[7],0.961
same,normalized growth,"locus YGR229C, strain SMI1, stronger effect = lower value",0.989
same,normalized growth,[8],0.422 (active)
same,normalized growth,[9],0.906 (active)
same,normalized growth,[10],0.984
same,normalized growth,[11],0.937
same,normalized growth,[12],0.628 (active)
same,normalized growth,[13],0.96
same,normalized growth,[14],0.543 (active)
same,normalized growth,[15],0.686 (active)
same,normalized growth,[16],0.932
same,normalized growth,[17],0.982
same,normalized growth,"locus YMR307W, strain GAS1, stronger effect = lower value",0.433 (active)
same,normalized growth,[18],0.98
same,normalized growth,[19],0.831 (active)
same,normalized growth,[20],0.98
same,normalized growth,[21],0.8 (active)
same,normalized growth,"locus YOL006C, strain TOP1, stronger effect = lower value",0.831
same,normalized growth,[22],0.928
same,normalized growth,[23],0.866
same,normalized growth,[24],0.337 (active)
FC(F)(F)c1ccnc(N2CCCN(C(=S)Nc3ccc(Cl)cc3Cl)CC2)n1,normalized growth,"locus YAR019C, strain CDC15, stronger effect = lower value",0.974
same,normalized growth,"locus YBL105C, strain PKC1, stronger effect = lower value",0.977
same,normalized growth,"locus YBR135W, strain CKS1, stronger effect = lower value",0.972
same,normalized growth,"locus YBR136W, strain MEC1, stronger effect = lower value",0.973
same,normalized growth,"locus YBR160W, strain CDC28, stronger effect = lower value",0.974
same,normalized growth,"locus YDL017W, strain CDC7, stronger effect = lower value",0.966
same,normalized growth,"locus YDL028C, strain MPS1, stronger effect = lower value",0.975
same,normalized growth,[4],0.975
same,normalized growth,"locus YDL108W, strain KIN28, stronger effect = lower value",0.975
same,normalized growth,"locus YDL132W, strain cdc53, stronger effect = lower value",0.977
same,normalized growth,"locus YDL214C, strain PRR2, stronger effect = lower value",0.966
same,normalized growth,"locus YDR052C, strain DBF4, stronger effect = lower value",0.972
same,normalized growth,"locus YDR054C, strain cdc34, stronger effect = lower value",0.976
same,normalized growth,"locus YDR226W, strain ADK1, stronger effect = lower value",0.982
same,normalized growth,"locus YDR477W, strain SNF1, stronger effect = lower value",0.985
same,normalized growth,"locus YER123W, strain YCK3, stronger effect = lower value",1
same,normalized growth,"locus YER133W, strain GLC7, stronger effect = lower value",0.993
same,normalized growth,"locus YFL009W, strain cdc4, stronger effect = lower value",0.98
same,normalized growth,"locus YFL029C, strain CAK1, stronger effect = lower value",0.963
same,normalized growth,"locus YFR003C, strain YPI1, stronger effect = lower value",0.972
same,normalized growth,"locus YFR019W, strain FAB1, stronger effect = lower value",0.996
same,normalized growth,"locus YFR028C, strain CDC14, stronger effect = lower value",0.979
same,normalized growth,"locus YGR040W, strain KSS1, stronger effect = lower value",0.985
same,normalized growth,"locus YGR052W, strain FMP48, stronger effect = lower value",1.04
same,normalized growth,"locus YGR092W, strain DBF2, stronger effect = lower value",0.9
same,normalized growth,[8],0.712 (active)
same,normalized growth,"locus YHR079C, strain IRE1, stronger effect = lower value",0.848
same,normalized growth,"locus YHR082C, strain KSP1, stronger effect = lower value",1.08
same,normalized growth,"locus YHR205W, strain SCH9, stronger effect = lower value",0.946
same,normalized growth,"locus YIL147C, strain SLN1, stronger effect = lower value",0.972
same,normalized growth,"locus YJL095W, strain BCK1, stronger effect = lower value",0.942
same,normalized growth,"locus YJL128C, strain PBS2, stronger effect = lower value",0.978
same,normalized growth,"locus YJL157C, strain FAR1, stronger effect = lower value",0.981
same,normalized growth,"locus YJR016C, strain ILV3, stronger effect = lower value",0.989
same,normalized growth,"locus YJR066W, strain TOR1 (second series), stronger effect = lower value",0.953
same,normalized growth,"locus YJR066W, strain TOR1, stronger effect = lower value",1.03
same,normalized growth,"locus YKL048C, strain ELM1, stronger effect = lower value",0.961
same,normalized growth,"locus YKL067W, strain YNK1, stronger effect = lower value",0.973
same,normalized growth,"locus YKL101W, strain HSL1, stronger effect = lower value",0.958
same,normalized growth,"locus YKL193C, strain SDS22, stronger effect = lower value",0.978
same,normalized growth,"locus YKL203C, strain TOR2, stronger effect = lower value",1.02
same,normalized growth,"locus YLR113W, strain HOG1, stronger effect = lower value",0.689 (active)
same,normalized growth,"locus YLR133W, strain CKI1, stronger effect = lower value",0.979
same,normalized growth,"locus YLR403W, strain SFP1, stronger effect = lower value",0.982
same,normalized growth,"locus YML070W, strain DAK1, stronger effect = lower value",0.972
same,normalized growth,"locus YMR001C, strain CDC5, stronger effect = lower value",0.971
same,normalized growth,"locus YMR205C, strain PFK2 (second series), stronger effect = lower value",0.968
same,normalized growth,"locus YMR277W, strain FCP1, stronger effect = lower value",0.973
same,normalized growth,"locus YNL006W, strain LST8, stronger effect = lower value",0.98
same,normalized growth,"locus YNL020C, strain ARK1, stronger effect = lower value",0.966
same,normalized growth,"locus YNL161W, strain CBK1, stronger effect = lower value",0.982
same,normalized growth,"locus YNL183C, strain NPR1, stronger effect = lower value",1.01
same,normalized growth,"locus YNL207W, strain RIO2, stronger effect = lower value",0.964
same,normalized growth,"locus YNL222W, strain SSU72, stronger effect = lower value",0.978
same,normalized growth,"locus YNL307C, strain MCK1 (second series), stronger effect = lower value",0.95
same,normalized growth,"locus YOL078W, strain AVO1, stronger effect = lower value",0.986
same,normalized growth,"locus YOL136C, strain PFK27, stronger effect = lower value",0.959
same,normalized growth,"locus YOR061W, strain CKA2, stronger effect = lower value",0.961
same,normalized growth,"locus YOR119C, strain RIO1, stronger effect = lower value",1.06
same,normalized growth,"locus YOR231W, strain MKK1, stronger effect = lower value",0.873
same,normalized growth,"locus YOR329C, strain SCD5, stronger effect = lower value",0.973
same,normalized growth,"locus YPL031C, strain PHO85, stronger effect = lower value",0.975
same,normalized growth,"locus YPL153C, strain RAD53, stronger effect = lower value",0.982
same,normalized growth,"locus YPL204W, strain HRR25, stronger effect = lower value",0.966
same,normalized growth,"locus YPL209C, strain IPL1, stronger effect = lower value",0.973
same,normalized growth,"locus YPL256C, strain CLN2, stronger effect = lower value",0.777 (active)
same,normalized growth,"locus YPR025C, strain CCL1, stronger effect = lower value",0.976
same,normalized growth,"locus YPR106W, strain ISR1, stronger effect = lower value",0.977
same,normalized growth,"locus YPR111W, strain DBF20, stronger effect = lower value",0.96
same,normalized growth,"strain NNK1, stronger effect = lower value",0.962
same,normalized growth,"strain TSCII, stronger effect = lower value",0.978
